Data on 89 sequences can be found in publication PMC10668032, “Altered binding affinity of SIX1-Q177R correlates with enhanced WNT5A and WNT pathway effector expression in Wilms tumor”.

The full ranking holds about 33,000 sequences; the median of “e-score” is about -0.053, and the highest 2% start at about 0.38. Only a selection was taken, and the highest values are over-represented in it overall.

In this test the target is T1, SIX1 homeodomain (reference allele) (human, UniProt Q15475 108-198).
T1 sequence: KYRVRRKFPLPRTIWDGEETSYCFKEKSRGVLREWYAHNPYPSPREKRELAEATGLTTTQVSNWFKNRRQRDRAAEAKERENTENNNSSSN
Description: universal protein binding microarray; Universal all-10-mer PBM (8x60K, AMADID 030236), 300 nM GST-tagged protein, Alexa Fluor 488 anti-GST; buffer, salt, pH and temperature not stated (as in Berger); high values mean tight binding. As to conditions: protein: ivt; tags: N-terminal GST; dsDNA, one strand shown. The essentials:
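Binding was expressed as 8-mer E-scores calculated with the Universal PBM Analysis Suite. The GST-tagged homeodomains, made by in vitro transcription/translation, were applied in duplicate at 300 nM final concentration to universal 'all 10-mer' protein binding microarrays (8×60K format).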
For ATACGGAA, the binding signal stood at 0.218 ± 0.0296 E-score.
In the case of ATACACAT it was 0.289 ± 0.00303 E-score; in that of ATTCGATA, 0.302 ± 0.0451 E-score.
With ATCAGGAA, the binding signal amounted to 0.165 ± 0.0245 E-score.
For GGTATTAC the value was 0.385 ± 0.0216 E-score.
In the case of CTGGGGTC it was 0.164 ± 0.0399 E-score; in that of CACTGAGA, 0.188 ± 0.00306 E-score; in that of ACGATCAG, 0.1967 ± 0.000827 E-score.
In the case of TATAGGGA it was 0.206 ± 0.00286 E-score.
Consider TATCGTAA, for which the binding signal amounted to 0.296 ± 0.0233 E-score.
As for AGCTGATC, the binding signal was determined as 0.3159 ± 0.00281 E-score.
As for TAACGATA, the binding signal turned out to be 0.315 ± 0.0478 E-score.
As to AAGGTGTC, the binding signal was found to be 0.373 ± 0.0231 E-score.
For the sequence ATATCTCC, the binding signal was 0.424 ± 0.0218 E-score.
Take ACGATACA: the binding signal was found to be 0.3689 ± 0.00151 E-score.
As for GTATTATA, the binding signal came out at 0.377 ± 0.042 E-score.
Regarding GCTGATAC, the binding signal worked out at 0.459 ± 0.00926 E-score.
In the case of AGATATCT it was 0.385 ± 0.082 E-score.
In the case of GATCTTGA it was 0.269 ± 0.0237 E-score; in that of CATATATC, 0.341 ± 0.0628 E-score; in that of GACACCGC, 0.398 ± 0.0204 E-score.
With CCGTATCG, the binding signal amounted to 0.457 ± 0.0169 E-score.
In the case of CGCCGATC it was 0.258 ± 0.0126 E-score; in that of CGCATATA, 0.158 ± 0.0261 E-score; in that of CGTGTATA, 0.247 ± 0.0518 E-score.
In the case of AGCATGAT it was 0.2 ± 0.0238 E-score; in that of AGACACCC, 0.335 ± 0.0199 E-score; in that of CACGTATC, 0.433 ± 0.00889 E-score.
With AGCCGGTA, the binding signal was 0.169 ± 0.00673 E-score.
In the case of GAGAGATC it was 0.286 ± 0.00645 E-score; in that of GTGTAGTA, 0.185 ± 0.0109 E-score.
In the case of ATCAGGAG it was 0.188 ± 0.0305 E-score.
In the case of CACTATCC it was 0.295 ± 0.013 E-score; in that of ACTATCCA, 0.241 ± 0.0211 E-score.
For the sequence CAGATAGC, the binding signal turned out to be 0.171 ± 0.0462 E-score.
For CGGTACTC the value was 0.176 ± 0.0493 E-score.
In the case of AAGGATCC it was 0.35 ± 0.0205 E-score.
In the case of ATCTTCCC it was 0.174 ± 0.0102 E-score.
For ACCGATAG, the binding signal is 0.352 ± 0.018 E-score.
In the case of GACGACAC it was 0.164 ± 0.00255 E-score.
In the case of TGATATAA it was 0.297 ± 0.032 E-score; in that of GATCGTAC, 0.274 ± 0.0438 E-score; in that of GATAGCCC, 0.303 ± 0.0137 E-score.
For GGCGGGGA the value was 0.174 ± 0.14 E-score; for AAAAGGAT, 0.163 ± 0.102 E-score.
On to GTAGATCA, for which the binding signal was determined as 0.29 ± 0.0141 E-score.
In the case of TCCGATCA it was 0.212 ± 0.00764 E-score; in that of CATAAGAA, 0.178 ± 0.0241 E-score.
In the case of GGGATCTA it was 0.272 ± 0.0387 E-score.
For GGAACACC the value was 0.187 ± 0.018 E-score.
Take GTATGAAC: the binding signal worked out at 0.208 ± 0.0436 E-score.
For ACTATATC the value was 0.367 ± 0.0339 E-score; for ACTCATAT, 0.25 ± 0.0849 E-score; for TAGTGATA, 0.415 ± 0.0394 E-score.
For GATCCGAA the value was 0.357 ± 0.0457 E-score; for ATACTTTG, 0.253 ± 0.096 E-score.
As to ACTAGCCG, the binding signal was determined as 0.183 ± 0.0569 E-score.
For GATCAATC the value was 0.366 ± 0.0109 E-score.
As for AACACCGC, the binding signal was 0.293 ± 0.041 E-score.
For ATCGTACC the value was 0.217 ± 0.0516 E-score.
On to GTGTCAGA, for which the binding signal stood at 0.29 ± 0.0236 E-score.
For GACCCCGA the value was 0.162 ± 0.0961 E-score; for CGGGACAC, 0.153 ± 0.0127 E-score; for ACGTGATC, 0.302 ± 0.0538 E-score.
For AATATCCC, the binding signal worked out at 0.378 ± 0.0135 E-score.
As to CTATCGAG, the binding signal came to 0.157 ± 0.0365 E-score.
Consider ATACTGTG, for which the binding signal amounted to 0.226 ± 0.0353 E-score.
As to ATACCAAG, the binding signal is 0.285 ± 0.0262 E-score.
In the case of AAAATATC it was 0.154 ± 0.121 E-score; in that of AGTATCAA, 0.444 ± 0.0435 E-score.
For AGAACACC the value was 0.179 ± 0.0208 E-score; for AACACCAG, 0.164 ± 0.0278 E-score.
In the case of CGAGGATA it was 0.384 ± 0.0112 E-score.
As for GAATAATA, the binding signal is 0.226 ± 0.111 E-score.
For ATGATACC the value was 0.4885 ± 0.000523 E-score.
In the case of AATTGATA it was 0.344 ± 0.0859 E-score; in that of CAATGATC, 0.31 ± 0.0312 E-score; in that of CTATACCA, 0.245 ± 0.018 E-score.
For GGTATTAA the value was 0.366 ± 0.0749 E-score; for ACACCCAT, 0.271 ± 0.0323 E-score; for GTCGGATA, 0.407 ± 0.00687 E-score.
ATCCCCAA: the binding signal came out at 0.294 ± 0.0584 E-score.
On to TAGGATCA, for which the binding signal amounted to 0.409 ± 0.017 E-score.
In the case of CTATCAAA it was 0.258 ± 0.141 E-score.
For the sequence ATCACTGG, the binding signal was 0.215 ± 0.00955 E-score.
On to CGATCCCC, for which the binding signal came out at 0.437 ± 0.041 E-score.
TATCTACA: the binding signal was 0.167 ± 0.0212 E-score.
For CGGTATCC the value was 0.451 ± 0.0218 E-score; for ATGAAACC, 0.242 ± 0.0415 E-score.
